Targets with a hit are over-represented here; the source holds about 8,800 in all. About 0.5% of all pairs of compound and target were hits.
The targets below were run with COC(=O)[C@H](CCSC)NC(=O)C1=C(C=C(C=C1)NC[C@H](CS)N)C2=CC=CC=C2 (assay: log2 fold change, soluble protein after heating vs DMSO (PISA); higher = thermal stabilisation; K562 lysate, 10 uM; active = over 0.2 and 3.5 SD of the protein, either way, in both replicates (recomputed)).
Summary of the method: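 Soluble protein was defined as the supernatant remaining after 21,000xg for 90 min, following pooling of heated aliquots and adjustment to 0.5% NP-40 at 4°C. Before that, crude K562 extract at 1 mg/mL protein in PBS pH 7.4 with 1 mM MgCl2 was treated with 10 μM compound for 30 min and heated for 3 min across 48°C-58°C. Quantification used TMTpro 16plex LC-MS/MS with channel sums equalised, and values are log-two fold changes in thermal stability relative to solvent controls from duplicates.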

Chain of UniProt O15117 (O15117 whole entry, looked up): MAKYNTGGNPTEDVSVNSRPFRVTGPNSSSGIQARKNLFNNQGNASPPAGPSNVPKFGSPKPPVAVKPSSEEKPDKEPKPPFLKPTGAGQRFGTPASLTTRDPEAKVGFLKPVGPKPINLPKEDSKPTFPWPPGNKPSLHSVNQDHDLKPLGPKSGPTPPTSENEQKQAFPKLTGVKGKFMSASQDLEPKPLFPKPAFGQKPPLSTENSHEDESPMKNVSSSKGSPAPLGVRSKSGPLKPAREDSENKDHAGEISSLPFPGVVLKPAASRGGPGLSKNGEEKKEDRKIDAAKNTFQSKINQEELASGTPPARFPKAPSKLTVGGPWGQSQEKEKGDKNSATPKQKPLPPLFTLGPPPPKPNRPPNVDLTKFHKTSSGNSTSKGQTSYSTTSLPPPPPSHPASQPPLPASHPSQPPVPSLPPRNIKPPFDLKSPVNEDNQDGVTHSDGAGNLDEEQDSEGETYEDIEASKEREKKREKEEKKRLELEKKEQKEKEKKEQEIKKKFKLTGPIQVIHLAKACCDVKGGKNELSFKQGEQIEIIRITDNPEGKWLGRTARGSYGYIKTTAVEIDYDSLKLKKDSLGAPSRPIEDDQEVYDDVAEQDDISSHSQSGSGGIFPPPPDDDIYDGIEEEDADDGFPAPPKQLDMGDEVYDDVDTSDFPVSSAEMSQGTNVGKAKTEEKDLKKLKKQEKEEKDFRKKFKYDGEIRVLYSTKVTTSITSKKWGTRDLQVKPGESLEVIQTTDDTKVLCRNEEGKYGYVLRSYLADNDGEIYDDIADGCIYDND
Chain of UniProt Q92616 (Q92616 whole entry, looked up): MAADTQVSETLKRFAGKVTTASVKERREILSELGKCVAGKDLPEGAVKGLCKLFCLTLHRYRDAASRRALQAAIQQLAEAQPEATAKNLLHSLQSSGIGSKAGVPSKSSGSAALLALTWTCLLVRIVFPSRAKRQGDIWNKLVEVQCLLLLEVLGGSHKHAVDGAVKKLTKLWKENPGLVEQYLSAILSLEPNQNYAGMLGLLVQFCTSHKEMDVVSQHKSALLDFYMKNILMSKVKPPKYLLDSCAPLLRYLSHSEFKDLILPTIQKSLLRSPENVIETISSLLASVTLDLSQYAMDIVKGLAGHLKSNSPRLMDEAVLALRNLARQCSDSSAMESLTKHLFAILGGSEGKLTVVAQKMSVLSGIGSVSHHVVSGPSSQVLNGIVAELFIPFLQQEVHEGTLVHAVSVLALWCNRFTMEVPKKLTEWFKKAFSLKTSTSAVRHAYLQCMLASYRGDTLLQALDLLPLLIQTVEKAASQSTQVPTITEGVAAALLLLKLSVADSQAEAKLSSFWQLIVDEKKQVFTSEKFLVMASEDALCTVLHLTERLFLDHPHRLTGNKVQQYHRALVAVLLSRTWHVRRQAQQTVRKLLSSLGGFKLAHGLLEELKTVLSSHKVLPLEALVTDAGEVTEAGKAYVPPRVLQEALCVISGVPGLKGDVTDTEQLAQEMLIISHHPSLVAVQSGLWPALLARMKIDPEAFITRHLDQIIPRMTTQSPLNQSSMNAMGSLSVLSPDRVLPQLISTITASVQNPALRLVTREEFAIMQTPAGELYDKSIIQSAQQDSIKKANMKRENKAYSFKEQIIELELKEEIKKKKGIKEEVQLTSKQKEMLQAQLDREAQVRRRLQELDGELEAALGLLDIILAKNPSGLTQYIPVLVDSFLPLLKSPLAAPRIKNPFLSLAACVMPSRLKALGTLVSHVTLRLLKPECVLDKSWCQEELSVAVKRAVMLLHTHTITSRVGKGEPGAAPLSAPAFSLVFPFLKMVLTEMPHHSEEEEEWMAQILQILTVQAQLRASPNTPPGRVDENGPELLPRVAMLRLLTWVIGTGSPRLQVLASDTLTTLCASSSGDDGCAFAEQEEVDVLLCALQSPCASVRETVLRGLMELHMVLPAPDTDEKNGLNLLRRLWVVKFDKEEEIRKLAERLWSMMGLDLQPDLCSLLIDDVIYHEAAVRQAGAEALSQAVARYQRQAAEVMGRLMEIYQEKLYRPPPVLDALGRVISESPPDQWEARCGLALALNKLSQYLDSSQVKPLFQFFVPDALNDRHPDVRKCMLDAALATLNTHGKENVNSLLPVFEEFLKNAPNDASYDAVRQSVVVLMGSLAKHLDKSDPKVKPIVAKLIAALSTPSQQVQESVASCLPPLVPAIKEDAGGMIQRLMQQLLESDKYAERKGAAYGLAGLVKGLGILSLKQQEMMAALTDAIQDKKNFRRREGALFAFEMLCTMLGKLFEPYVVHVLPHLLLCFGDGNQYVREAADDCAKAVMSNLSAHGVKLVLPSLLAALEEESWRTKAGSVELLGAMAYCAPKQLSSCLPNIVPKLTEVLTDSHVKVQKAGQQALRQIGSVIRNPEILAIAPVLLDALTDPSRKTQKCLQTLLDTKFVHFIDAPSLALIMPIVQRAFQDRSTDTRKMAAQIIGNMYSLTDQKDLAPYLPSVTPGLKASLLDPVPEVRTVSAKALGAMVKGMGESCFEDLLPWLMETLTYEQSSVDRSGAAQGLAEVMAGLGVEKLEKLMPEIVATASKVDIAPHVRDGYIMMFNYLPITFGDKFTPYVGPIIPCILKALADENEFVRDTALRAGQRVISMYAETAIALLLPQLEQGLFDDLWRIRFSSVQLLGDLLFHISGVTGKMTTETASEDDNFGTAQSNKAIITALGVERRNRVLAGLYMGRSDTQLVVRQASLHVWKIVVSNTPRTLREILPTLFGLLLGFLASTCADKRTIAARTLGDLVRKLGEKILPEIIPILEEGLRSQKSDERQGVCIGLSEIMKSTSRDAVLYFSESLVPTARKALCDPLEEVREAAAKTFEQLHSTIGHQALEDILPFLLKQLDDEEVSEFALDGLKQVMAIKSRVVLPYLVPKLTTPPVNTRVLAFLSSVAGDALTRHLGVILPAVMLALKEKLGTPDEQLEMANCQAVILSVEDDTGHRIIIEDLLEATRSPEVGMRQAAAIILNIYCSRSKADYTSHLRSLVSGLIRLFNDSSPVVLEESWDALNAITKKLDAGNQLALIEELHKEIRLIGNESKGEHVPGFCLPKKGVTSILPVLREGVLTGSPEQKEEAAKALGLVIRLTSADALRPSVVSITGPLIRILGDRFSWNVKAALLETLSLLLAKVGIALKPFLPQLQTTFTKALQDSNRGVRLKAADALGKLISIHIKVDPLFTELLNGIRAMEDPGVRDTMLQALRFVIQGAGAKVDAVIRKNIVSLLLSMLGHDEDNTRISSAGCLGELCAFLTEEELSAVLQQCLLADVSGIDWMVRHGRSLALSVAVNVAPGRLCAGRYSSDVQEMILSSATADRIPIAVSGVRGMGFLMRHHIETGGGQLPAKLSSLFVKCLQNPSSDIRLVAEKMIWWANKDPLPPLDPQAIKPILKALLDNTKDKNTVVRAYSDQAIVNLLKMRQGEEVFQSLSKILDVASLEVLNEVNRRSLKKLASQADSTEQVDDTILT
Chain of UniProt Q9UBQ6 (Q9UBQ6 whole entry, looked up): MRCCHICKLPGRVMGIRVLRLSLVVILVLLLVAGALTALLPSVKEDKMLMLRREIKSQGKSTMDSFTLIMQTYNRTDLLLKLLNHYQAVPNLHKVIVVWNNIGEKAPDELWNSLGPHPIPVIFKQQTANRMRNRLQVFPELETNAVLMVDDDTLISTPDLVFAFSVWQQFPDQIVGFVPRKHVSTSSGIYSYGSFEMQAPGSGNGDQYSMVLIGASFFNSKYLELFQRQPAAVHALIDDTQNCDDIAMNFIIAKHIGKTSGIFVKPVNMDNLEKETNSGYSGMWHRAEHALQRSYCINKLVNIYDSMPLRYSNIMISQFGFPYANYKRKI
Chain of UniProt Q9UJ14 (Q9UJ14 whole entry, looked up): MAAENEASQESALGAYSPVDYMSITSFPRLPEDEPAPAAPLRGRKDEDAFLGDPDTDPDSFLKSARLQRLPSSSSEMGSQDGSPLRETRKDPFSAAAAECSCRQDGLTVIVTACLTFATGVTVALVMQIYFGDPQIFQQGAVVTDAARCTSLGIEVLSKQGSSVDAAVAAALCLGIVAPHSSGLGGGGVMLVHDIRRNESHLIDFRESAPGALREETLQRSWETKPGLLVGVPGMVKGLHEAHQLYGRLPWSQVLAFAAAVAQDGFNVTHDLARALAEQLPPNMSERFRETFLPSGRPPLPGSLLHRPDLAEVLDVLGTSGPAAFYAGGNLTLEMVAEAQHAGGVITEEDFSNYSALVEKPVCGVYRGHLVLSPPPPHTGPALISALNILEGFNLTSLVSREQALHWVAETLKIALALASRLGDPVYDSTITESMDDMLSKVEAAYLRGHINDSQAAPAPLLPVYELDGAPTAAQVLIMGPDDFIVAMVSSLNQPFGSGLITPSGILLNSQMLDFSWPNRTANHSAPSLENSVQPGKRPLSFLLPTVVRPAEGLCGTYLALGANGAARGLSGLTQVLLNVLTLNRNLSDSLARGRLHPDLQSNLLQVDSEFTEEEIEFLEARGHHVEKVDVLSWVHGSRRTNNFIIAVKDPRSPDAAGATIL
Chain of UniProt P51116 (P51116 whole entry, looked up): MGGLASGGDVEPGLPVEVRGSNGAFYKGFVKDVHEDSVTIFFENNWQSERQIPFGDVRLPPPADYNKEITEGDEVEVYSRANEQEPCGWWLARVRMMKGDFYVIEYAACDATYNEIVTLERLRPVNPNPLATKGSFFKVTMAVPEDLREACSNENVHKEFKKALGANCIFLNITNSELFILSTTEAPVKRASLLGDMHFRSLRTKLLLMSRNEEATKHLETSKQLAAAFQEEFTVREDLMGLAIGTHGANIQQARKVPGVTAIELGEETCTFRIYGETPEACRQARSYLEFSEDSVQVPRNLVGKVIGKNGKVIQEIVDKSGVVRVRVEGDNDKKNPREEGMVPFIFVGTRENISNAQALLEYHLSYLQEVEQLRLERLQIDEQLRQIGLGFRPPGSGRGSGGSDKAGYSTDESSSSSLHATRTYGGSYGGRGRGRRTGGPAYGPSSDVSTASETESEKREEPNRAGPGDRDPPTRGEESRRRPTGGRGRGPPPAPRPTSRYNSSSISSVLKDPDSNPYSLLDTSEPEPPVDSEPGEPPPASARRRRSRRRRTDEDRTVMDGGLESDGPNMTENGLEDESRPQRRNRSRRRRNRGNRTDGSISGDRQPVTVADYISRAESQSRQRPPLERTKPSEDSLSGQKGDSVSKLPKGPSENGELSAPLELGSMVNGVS

log2 fold change, inactive:
FTL (UniProt P02792) -0.076
EPHX2 (UniProt P34913) -0.058
FLAD1 (UniProt Q8NFF5) 0.137
ELF2 (UniProt Q15723) 0.038
EPB41, A0A2R8Y6D0 0.052
EIF3I (UniProt Q13347) 0.156
ERCC4 (UniProt Q92889) -0.001
EIF2B4 isoform 2 (UniProt Q9UI10) 0.162
EP400 isoform 5 (UniProt Q96L91) 0.068
GCN1 (UniProt Q92616) 0.147
FBXO22 (UniProt Q8NEZ5) -0.006
GIGYF2 (UniProt Q6Y7W6) -0.063
GAMT (UniProt Q14353) 0.039
ERLIN2 (UniProt O94905) -0.164
EIF2B3 (UniProt Q9NR50) 0.057
GALK1 isoform 2 (UniProt P51570) -0.171
ERAL1 (UniProt O75616) 0.058
EFCAB14 (UniProt O75071) -0.086
FPGT (UniProt O14772) 0.058
FXR2 (UniProt P51116) 0.064
FAU (UniProt E9PR30) 0.013
FIBP (UniProt O43427) 0.094
EIF2B5 (UniProt Q13144) 0.046
ECI2 (UniProt O75521) -0.067
EED, A0A5F9ZI63 0.063
DST (UniProt Q03001) 0.048
FYB1 isoform 3 (UniProt O15117) -0.035
EXTL2 (UniProt Q9UBQ6) -0.048
EXOC4 (UniProt Q96A65) 0.078
GGT7 (UniProt Q9UJ14) -0.065
DYNC1I2 isoform 5 (UniProt Q13409) -0.012
FIG4 (UniProt Q92562) 0.037
EXOC2 (UniProt Q96KP1) 0.027
FOXJ3 (UniProt Q9UPW0) -0.137
EPRS (UniProt P07814) 0.107
GALNT2 (UniProt Q10471) -0.047
GGA2 (UniProt Q9UJY4) 0.01
